Experimental data from PubChem BioAssay (NCATS).
Records with an inconclusive call do not appear. Activity calls are given as the source filed them. Unless noted, the call rests on the fitted dose curve; in most records, active means well fitted curve in the direction sought with a large enough effect; inconclusive means small, poorly fitted or top-dose-only effect, or another doubt; inactive means no such curve, though single readings can be large; an effect the other way counts as inactive or inconclusive.

Key:
[1] = target: Cytochrome P450 3A4 (Homo sapiens) (UniProt P08684); assay: qHTS Assay for Inhibitors and Substrates of Cytochrome P450 3A4 (AID 884); further: nearly all actives have a fitted effect of over 50% in size; further: potency means the concentration at half of the fitted maximal effect; on activity change, negative = inhibition: on the % scale 0 is the no-effect control and ±100 the full control effect
Chain of Cytochrome P450 3A4 (Homo sapiens) (P08684 whole entry, looked up): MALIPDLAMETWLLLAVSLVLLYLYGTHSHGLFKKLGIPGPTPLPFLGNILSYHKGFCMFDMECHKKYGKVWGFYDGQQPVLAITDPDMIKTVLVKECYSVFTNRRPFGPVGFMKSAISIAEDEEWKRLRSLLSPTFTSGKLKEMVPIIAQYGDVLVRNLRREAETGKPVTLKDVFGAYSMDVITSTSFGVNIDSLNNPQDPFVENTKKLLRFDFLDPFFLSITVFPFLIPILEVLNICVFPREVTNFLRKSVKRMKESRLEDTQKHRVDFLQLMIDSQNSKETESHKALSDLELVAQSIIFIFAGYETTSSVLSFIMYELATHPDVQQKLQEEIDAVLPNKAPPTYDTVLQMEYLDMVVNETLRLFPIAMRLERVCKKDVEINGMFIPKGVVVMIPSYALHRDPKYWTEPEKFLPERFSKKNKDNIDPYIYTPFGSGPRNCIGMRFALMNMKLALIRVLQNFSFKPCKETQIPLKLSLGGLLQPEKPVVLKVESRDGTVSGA
Procedure, shortened: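 Luminescent readout of luciferin produced by CYP3A4 (20 nM) dealkylation of Luciferin-PPXE, 25 uM (its KM). NADPH-driven reaction ran 60 min at RT after 10 min compound preincubation; data scaled to 57 uM ketoconazole as 100% inhibition.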

[2] = Confirmation and Secondary Assay for Modulators of Hemoglobin Beta Chain Splicing at IVS2 654 locus (AID 910);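 further: HeLa cells stably carrying EGFP split by mutant beta-globin IVS2-654 intron; % of control where 0% means no effect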
Procedure, shortened: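 HeLa cells stably expressing EGFP interrupted by β-globin IVS2-654 intron, seeded overnight in Opti-MEM/2% FCS, then treated 2 days at 37 °C. Restored splicing read as total peak GFP intensity per well by laser scanning cytometry (488 nm excitation, 500–520 nm emission); 500 nM antisense PNA as control.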

[3] = Confirmation and Secondary Assay for Modulators of Hemoglobin Beta Chain Splicing at IVS2 705 locus (AID 930);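 further: HeLa cells stably expressing the EGFP-705 splicing reporter; GFP fluorescence per well restored by corrected splicing of the IVS2-705 intron in EGFP; % of control where 0% means no effect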
Procedure, shortened: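 HeLa cells stably carrying EGFP interrupted by mutant beta-globin intron 2 (IVS2-705) treated 2 days at 37C with compound; 500 nM antisense PNA as control. Correct splicing read as total peak GFP intensity per well by laser-scanning cytometry.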

[4] = qHTS Assay for Lipid Storage Modulators (AID 1519; calls by dose curve; on activity change, negative = inhibition: on the % scale 0 is the no-effect control and ±100 the full control effect); conditions: Drosophila S3 cells, BODIPY lipid droplet/cell ratio, laser cytometry, cells loaded with oleic acid; for activity change, negative = inhibition: at 57.5 µM (top of the series)
Procedure, shortened: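 Cells seeded at 5,000 per well were treated with compounds over a concentration series and loaded with oleic acid (400 uM, as added). Lipid droplet fluorescence (488 nm excitation, 500-530 nm channel) was read by laser-scanning cytometry and normalized to 20 uM Triacsin C.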

[5] = target: Cytochrome P450 3A4 (Homo sapiens) (UniProt P08684); assay: qHTS Assay for Activators of Cytochrome P450 3A4 (AID 885); further: nearly all actives have a fitted effect of over 65% in size
Procedure, shortened: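 Human CYP3A4 dealkylates Luciferin-PPXE to luciferin, which luciferase detection converts to light. Substrate was at its KM (25uM), buffer 200mM KPO4, reaction 60 min at RT.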

[6] = measured here: cell count channel max response
[7] = measured here: lipid channel max response

| Structure (SMILES) | Potency [1] | Potency [2] | Potency [3] | activity change, negative = inhibition [4] | max response [4, 6] | max response [4, 7] | Potency [5] |
| --- | --- | --- | --- | --- | --- | --- | --- |
| COC(=O)CC1C(C)(C)C(=O)C2CC3=C(CC[C@]4(C)C3=CC(=O)OC4c3ccoc3)[C@@]1(C)C2=O (stereo not given in full) | 2510 nM (active) | inactive | inactive | -1.73% (inactive) | 16% | 14.2% | – |
| O=c1cc(-c2ccc(O)cc2)oc2cc(OC3OC(CO)C(O)C(O)[C@H]3O[C@@H]3OC[C@@](O)(CO)C3O)cc(O)c12 (stereo not given in full) | inactive | inactive | inactive | 1.57% (inactive) | 23.4% | 26.6% | – |
| CC(=O)O[C@@]1(C(C)=O)CCC2C3C=C(C)C4=CC(=O)CCC4(C)C3CCC21C (stereo not given in full) | inactive | inactive | inactive | 3.94% (inactive) | 7.28% | 12.7% | – |
| CCc1ccc2c(O)c3c(cc2c1C(=O)OC)C(=O)c1c(O)ccc(O)c1C3=O | inactive | inactive | inactive | 12.8% (inactive) | 5.77% | 24.1% | – |
| CC(C)C1=CC2=CC[C@@H]3[C@](C)(CO)CCC[C@]3(C)C2CC1 (stereo not given in full) | inactive | inactive | inactive | 1.89% (inactive) | 10.4% | 14.9% | – |
| O=C(/C=C/c1ccccc1)c1ccc(O[C@H]2OC(CO)C(O)C(O)C2O)cc1O (stereo not given in full) | inactive | inactive | inactive | -0.595% (inactive) | 18.3% | 22.6% | – |
| CCCCCCCC/C=C/CCCCCCCCOP(=O)([O-])OCC[N+](C)(C)C | inactive | inactive | inactive | 12.8% (inactive) | 12.4% | 28.9% | – |
| CC(=O)OC1CC[C@]2(C)C(CC(OC(C)=O)[C@]3(C)C2CC[C@@]2(C)C(c4ccoc4)OC(=O)C4O[C@]432)C1(C)C (stereo not given in full) | inactive | inactive | inactive | 15.1% (inactive) | 12.6% | 25.6% | – |
| COc1cc(/C=C/C(=O)O)cc(OC)c1OC | inactive | inactive | inactive | 3.87% (inactive) | 9.64% | 14.9% | – |
| C#C[C@@]1(O)CCC2C3CCc4cc(O)ccc4C3CC[C@@]21C (stereo not given in full) | – | inactive | inactive | 6.48% (inactive) | 1.86% | 11.2% | – |
| CC(=O)c1c(O)c(C)c(O)c2c1OC1=CC(=O)C(C(C)=O)C(=O)C12C (stereo not given) | – | inactive | inactive | 6.96% (inactive) | 24.8% | 22.6% | – |
| NC(C(=O)NC1C(=O)N2C(C(=O)O)=C(Cl)CSC12)c1ccccc1 (stereo not given) | – | inactive | inactive | 8.35% (inactive) | 18.8% | 24.9% | inactive |
| NCC1O[C@@H](O[C@H]2C(O)C(O[C@@H]3C(O[C@H]4OC(CO)C(O)C(O)C4N)C(N)CC(N)[C@H]3O)O[C@@H]2CO)C(N)C(O)C1O (stereo not given in full) | – | inactive | inactive | 10.8% (inactive) | 18.8% | 35.3% | – |
| CC(=O)OC1CC2C(C)(C)C(O)CCC2(C)C2CC[C@]3(C)C(=CC(=O)OC3c3ccoc3)C12C (stereo not given in full) | – | inactive | inactive | -0.0065% (inactive) | -9.39% | -0.419% | – |
| C#CCCCCCCCCCCCC(O)CC(O)CO (stereo not given) | – | inactive | inactive | 15.6% (inactive) | 3.34% | 18.3% | – |
| CC(=O)OC[C@@]1(O)C[C@]23CCC4c5ccoc5CC[C@@]4(C)C2CCC1C3 (stereo not given in full) | – | inactive | inactive | 6.91% (inactive) | 7.17% | 15.2% | inactive |
| O=C(/C=C(\O)c1ccccc1)c1ccccc1O | – | inactive | inactive | -15.7% (inactive) | -12.9% | -24.5% | inactive |
| CC(C)=CCCC(C)C1CC[C@@]2(C)C3=C(CC[C@@]12C)C1(C)CCC(O)C(C)(C)C1CC3 (stereo not given in full) | – | inactive | inactive | 6.04% (inactive) | 10.4% | 15.7% | – |
| C=CCCCCCCCCCCC/C=C/C(O)COC(C)=O (stereo not given) | – | inactive | inactive | 8.71% (inactive) | 8.46% | 19.5% | inactive |
| CC1OC(OCC2OC(Oc3c(-c4ccc(O)c(O)c4)oc4cc(O)cc(O)c4c3=O)C(O)C(O)C2O)[C@@H](O)C(O)C1O (stereo not given in full) | – | inactive | inactive | 4.3% (inactive) | 4.35% | 10.1% | – |
| CC1(C)OC2CC3C4CCC5=CC(=O)CCC5(C)C4(F)C(O)CC3(C)[C@]2(C(=O)CCl)O1 (stereo not given in full) | – | inactive | inactive | 8% (inactive) | 13.8% | 26.2% | inactive |
| CC(C)c1c(O)ccc2c1CCC1[C@@](C)(C=O)CCC[C@@]21C (stereo not given in full) | – | inactive | inactive | -2.8% (inactive) | 1.05% | -0.0657% | inactive |
| O=c1c(O)cccc2cc(O)c(O)c(O)c12 | – | inactive | – | 9.52% (inactive) | 11.8% | 24.4% | – |
| CC(=O)Oc1cc2c(c(C)c1OC(C)=O)CC=C1[C@]3(C)CC[C@]4(C)CC[C@@](C)(C(=O)O)CC4[C@]3(C)CC[C@]12C (stereo not given in full) | – | inactive | inactive | -5.08% (inactive) | -7.33% | -12.4% | inactive |
